The values that follow come from the antibiotic and cytotoxicity screens of Wong et al. (2023).

Among all 39,000 compounds or so, about 3,300 (8.5%) were called active. This is one part of a sample in which actives are shown more often than they occur.

The subject of this assay is HepG2. The experiment in a line: cytotoxicity call (relative viability < 0.9). Particulars: 10 µM.
On to `C[C@@H]1CN([C@H](C)CO)C(=O)c2cc(NC(=O)NC3CCCCC3)ccc2O[C@@H]1CN(C)C(=O)Nc1cccc2ccccc12`, for which the cytotoxicity call is “inactive”.

In the case of `COc1cccc(-c2ccc3c(c2)O[C@H](CN(C)Cc2cncnc2)[C@@H](C)CN([C@H](C)CO)S3(=O)=O)c1`, the cytotoxicity call is “inactive”.

As to `C[C@@H]1CN([C@@H](C)CO)C(=O)Cc2cc(NS(=O)(=O)c3ccc(Cl)cc3)ccc2O[C@@H]1CN(C)Cc1ccc(Cl)c(Cl)c1`, the cytotoxicity call is “active”.

For `C[C@H](CO)N1C[C@H](C)[C@@H](CN(C)S(=O)(=O)c2cn(C)cn2)Oc2ccc(NC(=O)c3ccncc3)cc2C1=O`, the cytotoxicity call is “inactive”.

`Cc1ccc(S(=O)(=O)Nc2ccc3c(c2)C(=O)N([C@@H](C)CO)C[C@@H](C)[C@@H](CN(C)Cc2ccc(C(F)(F)F)cc2)OCCCC[C@@H](C)O3)cc1`: the cytotoxicity call was “active”.

`C[C@H]1CN([C@@H](C)CO)C(=O)Cc2cc(NC(=O)Nc3ccc4c(c3)OCO4)ccc2O[C@@H]1CN(C)Cc1ccc(C(F)(F)F)cc1`: the cytotoxicity call was “inactive”.

`Cc1noc(C)c1NC(=O)Nc1ccc2c(c1)C(=O)N([C@H](C)CO)C[C@H](C)[C@@H](CN(C)C(=O)Nc1ccccc1)OCCCC[C@H](C)O2`: the cytotoxicity call was “inactive”.

As for `COCC#Cc1ccc2c(c1)O[C@H](CN(C)C(=O)COC)[C@H](C)CN([C@@H](C)CO)S2(=O)=O`, the cytotoxicity call is “inactive”.

In the case of `C[C@@H]1CN([C@@H](C)CO)S(=O)(=O)c2ccc(-c3cccnc3)cc2O[C@@H]1CN(C)C(=O)c1ccc2c(c1)OCO2`, the cytotoxicity call was “inactive”.

Take `C[C@@H]1CN([C@H](C)CO)C(=O)c2cc(NC(=O)Nc3ccccc3)ccc2O[C@@H](C)CCCCO[C@@H]1CN(C)C(=O)NC1CCCCC1`: the cytotoxicity call is “inactive”.

As to `C[C@@H]1CN([C@H](C)CO)C(=O)c2cc(NC(=O)c3ccncc3)ccc2O[C@@H](C)CCCCO[C@H]1CN(C)C(=O)Nc1cccc2ccccc12`, the cytotoxicity call is “inactive”.

Turning to `O=C(O)[C@@H]1CCCCN1`, the cytotoxicity call is “inactive”.

Consider `C[C@H](CO)N1C[C@H](C)[C@@H](CN(C)S(=O)(=O)c2cn(C)cn2)Oc2c(NC(=O)Nc3ccccc3)cccc2C1=O`, for which the cytotoxicity call is “inactive”.

As to `C[C@H](CO)N1C[C@H](C)[C@@H](CN(C)Cc2ccc(-c3ccccc3)cc2)Oc2ccc(NC(=O)NC3CCCCC3)cc2C1=O`, the cytotoxicity call was “inactive”.

Regarding `C[C@H](CO)N1C[C@H](C)[C@@H](CN(C)C(=O)NC2CCCCC2)OCCCC[C@H](C)Oc2ccc(NC(=O)c3ccccc3)cc2C1=O`, the cytotoxicity call was “active”.

Regarding `C[C@@H]1CCCCO[C@H](CN(C)S(C)(=O)=O)[C@@H](C)CN([C@H](C)CO)C(=O)c2cc(NC(=O)c3ccncc3)ccc2O1`, the cytotoxicity call was “inactive”.

As for `C=CC(=O)Nc1ccc([C@@H](CCc2ccc(OC)c(OC)c2)OC(=O)[C@@H]2CCCCN2C(=O)C(=O)C(C)(C)CC)cc1`, the cytotoxicity call was “inactive”.

On to `COc1ccc(NC(=O)Nc2ccc3c(c2)[C@H]2C[C@H](CC(=O)NCc4ccncc4)O[C@@H](CO)[C@H]2O3)cc1`, for which the cytotoxicity call was “inactive”.

`CO[C@@H]1CN(C)C(=O)c2cc(NC(=O)c3cc(C)on3)ccc2OC[C@@H](C)N(S(=O)(=O)c2ccccc2)C[C@H]1C`: the cytotoxicity call is “inactive”.

Consider `C[C@@H]1CN([C@@H](C)CO)C(=O)Cc2cc(NS(=O)(=O)c3ccc(F)cc3)ccc2O[C@@H]1CN(C)Cc1ccc(-c2ccccc2)cc1`, for which the cytotoxicity call is “active”.

`COc1ccc(CN(C)C[C@@H]2OCCCC[C@@H](C)Oc3ccc(NS(=O)(=O)c4c(C)noc4C)cc3C(=O)N([C@H](C)CO)C[C@H]2C)cc1`: the cytotoxicity call is “inactive”.

As to `O=C1[C@@H]2[C@H](C(=O)N1c1ccccc1)C13COC[C@H](c4ccccc4)N1C(=O)C2(C(=O)NCCc1c[nH]c2ccccc12)O3` (some centres not stated), the cytotoxicity call was “inactive”.

Consider `C[C@H](CO)N1C[C@H](C)[C@H](CN(C)C(=O)Nc2cccc3ccccc23)Oc2c(NC(=O)c3nc4ccccc4s3)cccc2C1=O`, for which the cytotoxicity call is “inactive”.

`C[C@@H]1CN([C@@H](C)CO)C(=O)Cc2cc(NC(=O)c3ccncc3)ccc2O[C@H]1CN(C)S(=O)(=O)c1cccs1`: the cytotoxicity call is “inactive”.

As to `C[C@H]1CN([C@@H](C)CO)C(=O)Cc2cc(NC(=O)Cc3cn(C)c4ccccc34)ccc2O[C@@H]1CN(C)Cc1ccc(Cl)c(Cl)c1`, the cytotoxicity call was “inactive”.

`C[C@@H]1CCCCO[C@@H](CN(C)S(=O)(=O)c2ccc(Cl)cc2)[C@@H](C)CN([C@H](C)CO)C(=O)c2cc(NS(=O)(=O)c3ccc(Cl)cc3)ccc2O1`: the cytotoxicity call was “inactive”.

Turning to `CN1CCN(C(=O)C[C@H]2CC[C@H]3[C@H](COc4ccc(NC(=O)C5CCCCC5)cc4C(=O)N3C)O2)CC1`, the cytotoxicity call was “inactive”.

Regarding `NCCCN`, the cytotoxicity call is “inactive”.

On to `COc1ccc2c(O[C@H]3CCCC[C@@H]3OC)nccc2c1-n1ccnc1-c1c[nH]c2c(N)c(F)cc(C#N)c12`, for which the cytotoxicity call is “active”.

Take `C[C@H]1CN([C@@H](C)CO)C(=O)c2cc(NC(=O)CCN3CCOCC3)ccc2O[C@H]1CN(C)C(=O)Nc1ccc2c(c1)OCO2`: the cytotoxicity call is “inactive”.

Regarding `C[C@H]1CCCCO[C@@H](CN(C)Cc2ccc3c(c2)OCO3)[C@@H](C)CN([C@@H](C)CO)C(=O)c2cc(NS(=O)(=O)c3ccc(F)cc3)ccc2O1`, the cytotoxicity call was “inactive”.

Take `C[C@@H]1CCCCO[C@H](CN(C)C(=O)Nc2ccc3c(c2)OCO3)[C@H](C)CN([C@@H](C)CO)C(=O)c2cc(NC(=O)c3ccncc3)ccc2O1`: the cytotoxicity call is “inactive”.

For `O=C1O[C@H](c2ccccc2)[C@H](c2ccccc2)N2[C@H]1[C@@H](C(=O)O)[C@]1(C(=O)Nc3ccc(C#CC4(O)CCCCCC4)cc31)[C@H]2c1ccccc1OCCO`, the cytotoxicity call is “inactive”.

On to `COc1ccc(NC(=O)Nc2ccc3c(c2)C(=O)N([C@H](C)CO)C[C@@H](C)[C@H](CN(C)C(=O)NC2CCCCC2)OCCCC[C@H](C)O3)cc1`, for which the cytotoxicity call is “inactive”.

`O=c1cc[nH]c(=S)[nH]1`: the cytotoxicity call is “inactive”.

`C[C@H](CO)N1C[C@H](C)[C@H](CN(C)C(=O)Nc2ccc(C(F)(F)F)cc2)Oc2ccc(NC(=O)NC3CCCCC3)cc2C1=O`: the cytotoxicity call is “active”.

In the case of `CS(=O)(=O)[O-].C[n+]1ccccc1C=NO`, the cytotoxicity call was “inactive”.

Take `Oc1c(Br)cc(Br)c2cccnc12`: the cytotoxicity call is “active”.

Turning to `C[C@H]1CN([C@@H](C)CO)C(=O)c2cc(NC(=O)Nc3ccc4c(c3)OCO4)ccc2O[C@H]1CN(C)S(C)(=O)=O`, the cytotoxicity call was “inactive”.

With `COc1ccc(NC(=O)Nc2ccc3c(c2)CC(=O)N([C@@H](C)CO)C[C@@H](C)[C@H](CN(C)Cc2ccc(Cl)c(Cl)c2)O3)cc1`, the cytotoxicity call was “inactive”.

With `Cc1ccc(S(=O)(=O)Nc2ccc3c(c2)C(=O)N([C@H](C)CO)C[C@@H](C)[C@H](CN(C)Cc2ccc(Cl)c(Cl)c2)OCCCC[C@@H](C)O3)cc1`, the cytotoxicity call is “active”.

For `Cc1ccc(S(=O)(=O)Nc2ccc3c(c2)C(=O)N([C@H](C)CO)C[C@@H](C)[C@H](CN(C)S(=O)(=O)c2ccc(Cl)cc2)OCCCC[C@@H](C)O3)cc1`, the cytotoxicity call is “active”.

`C[C@H](CO)N1C[C@H](C)[C@H](CN(C)Cc2ccc(Oc3ccccc3)cc2)Oc2ncc(-c3cccnc3)cc2C1=O`: the cytotoxicity call is “inactive”.

Consider `C[C@H]1CN([C@@H](C)CO)C(=O)Cc2cc(NC(=O)Nc3ccc(C(F)(F)F)cc3)ccc2O[C@H]1CN(C)Cc1ccc(Oc2ccccc2)cc1`, for which the cytotoxicity call was “active”.

In the case of `C[C@H]1CN([C@@H](C)CO)C(=O)c2cc(C3=CCCC3)cnc2O[C@@H]1CN(C)S(=O)(=O)c1cn(C)cn1`, the cytotoxicity call was “inactive”.

Regarding `C[C@@H]1CCCCO[C@@H](CN(C)S(=O)(=O)c2ccc(Cl)cc2)[C@H](C)CN([C@@H](C)CO)C(=O)c2cc(NS(=O)(=O)c3ccc(Cl)cc3)ccc2O1`, the cytotoxicity call was “inactive”.

Consider `Cc1noc(C)c1S(=O)(=O)Nc1ccc2c(c1)C(=O)N([C@@H](C)CO)C[C@H](C)[C@H](CN(C)C(=O)Nc1ccc(F)cc1)OCCCC[C@H](C)O2`, for which the cytotoxicity call was “inactive”.

As for `C[C@H]1CCCCO[C@@H](CN(C)Cc2ccc(Cl)c(Cl)c2)[C@@H](C)CN([C@@H](C)CO)C(=O)c2cc(NC(=O)Nc3ccc(C(F)(F)F)cc3)ccc2O1`, the cytotoxicity call was “inactive”.

With `O=C(C[C@H]1CC[C@H]2NC[C@@H](O)COC[C@@H]2O1)NCCN1CCCC1`, the cytotoxicity call was “inactive”.

`C[C@@H]1CN([C@@H](C)CO)C(=O)c2cc(NS(C)(=O)=O)ccc2O[C@@H]1CN(C)Cc1ccc(C(=O)O)cc1`: the cytotoxicity call was “inactive”.

Regarding `CN(CCN)C1CCCCC1`, the cytotoxicity call is “inactive”.

With `CN(CC(=O)NCc1ccccn1)S(=O)(=O)c1cc(Br)cnc1N`, the cytotoxicity call is “active”.

`C[C@H](CO)N1C[C@H](C)[C@H](CN(C)Cc2ccc(C(F)(F)F)cc2)OCCCC[C@H](C)Oc2ccc(NC(=O)Nc3ccc(C(F)(F)F)cc3)cc2C1=O`: the cytotoxicity call was “active”.

With `Cc1ccc(S(=O)(=O)N2C[C@H](O)COC[C@H]3O[C@@H](CC(=O)NCc4ccc5c(c4)OCO5)CC[C@@H]32)cc1`, the cytotoxicity call was “inactive”.

With `Cc1ccc(S(=O)(=O)N2C[C@H](O)COC[C@@H]3O[C@H](CC(=O)N[C@@H]4CCN(Cc5ccccc5)C4)CC[C@H]32)cc1`, the cytotoxicity call is “inactive”.

For `C[C@@H]1CN([C@H](C)CO)C(=O)c2cccc(NS(=O)(=O)c3ccc(F)cc3)c2O[C@@H]1CN(C)Cc1ccncc1`, the cytotoxicity call is “inactive”.

On to `C[C@@H]1CN([C@H](C)CO)C(=O)c2cc(NC(=O)Nc3ccc(C(F)(F)F)cc3)ccc2O[C@@H](C)CCCCO[C@H]1CN(C)Cc1ccc2c(c1)OCO2`, for which the cytotoxicity call is “active”.

As to `C[C@@H]1CN([C@@H](C)CO)C(=O)Cc2cc(NS(=O)(=O)c3ccc(Cl)cc3)ccc2O[C@@H]1CN(C)Cc1ccc(-c2ccccc2)cc1`, the cytotoxicity call was “inactive”.

In the case of `Cc1ccc(S(=O)(=O)Nc2ccc3c(c2)C(=O)N([C@H](C)CO)C[C@H](C)[C@H](CN(C)Cc2ccc(Cl)c(Cl)c2)OCCCC[C@H](C)O3)cc1`, the cytotoxicity call was “inactive”.

Consider `COCC#Cc1cnc2c(c1)C(=O)N([C@@H](C)CO)C[C@H](C)[C@H](CN(C)S(=O)(=O)c1cn(C)cn1)O2`, for which the cytotoxicity call was “inactive”.

Take `CC(C)NC(=O)N(C)C[C@H]1Oc2ccc(NC(=O)CCN3CCOCC3)cc2C(=O)N([C@H](C)CO)C[C@H]1C`: the cytotoxicity call was “inactive”.

Regarding `C=CC1CN2CCC1CC2C(O)c1ccnc2ccc(OC)cc12.O=C(O)C(O)C(O)C(O)C(O)CO` (configuration not stated), the cytotoxicity call is “inactive”.

With `C[C@H]1CN([C@@H](C)CO)C(=O)c2cc(NC(=O)Nc3ccc(C(F)(F)F)cc3)ccc2O[C@H]1CN(C)Cc1ccncc1`, the cytotoxicity call is “inactive”.

Regarding `COc1ccc(CN(C)C[C@H]2OCCCC[C@@H](C)Oc3ccc(NS(=O)(=O)c4ccc(OC)cc4)cc3C(=O)N([C@H](C)CO)C[C@@H]2C)cc1`, the cytotoxicity call was “inactive”.

On to `C[C@@H]1CCCCO[C@H](CN(C)CC2CCCCC2)[C@@H](C)CN([C@H](C)CO)C(=O)c2cc(NC(=O)Cc3ccccc3)ccc2O1`, for which the cytotoxicity call was “inactive”.

For `C[C@H]1CN([C@@H](C)CO)C(=O)c2cc(NS(=O)(=O)c3cccs3)ccc2O[C@@H]1CN(C)S(=O)(=O)c1ccc(F)cc1`, the cytotoxicity call was “inactive”.

For `C[C@@H]1CN([C@@H](C)CO)C(=O)c2cc(NC(=O)NC3CCCCC3)ccc2O[C@@H]1CN(C)Cc1ccc(-c2ccccc2)cc1`, the cytotoxicity call was “active”.
